Measured values from PubChem BioAssay (EPA / NIEHS).
Records with an inconclusive call do not appear. Activity calls are given as the source filed them. The calls were made as follows, unless noted: active = hit-call score of the fitted dose curve at least 0.9, where 1 is the maximum; inconclusive = response in the unintended direction; inactive = score below 0.9.

What was measured:
[1] = target: Estrogen receptor (Homo sapiens) (UniProt P03372); assay: OT_ERa_GFPERaERE_0480: Odyssey Thera (OT) 8-hour HeLa Transcription Induction Assay for Estrogen Receptor (AID 2283381; active = hit-call score of the fitted dose curve at least 0.9, where 1 is the maximum; inactive = score below 0.9)
Method in brief: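 Human cervical HeLa cells were treated for 8 hours, after which ERE-driven GFP induction was measured by fluorescence microscopy; increases over DMSO baseline defined activity.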

[2] = target: Estrogen receptor (Homo sapiens) (UniProt P03372); assay: OT_ERa_GFPERaERE_0120: Odyssey Thera (OT) 2-hour HeLa Transcription Induction Assay for Estrogen Receptor (AID 2283382)
Method in brief: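 Cells (human cervical HeLa) receive compound, incubate 2 hours, then are imaged for fluorescent reporter induction. Images are quantified by high content analysis, and activity is fitted as gain of signal against DMSO.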

[3] = target: Peroxisome proliferator-activated receptor gamma (Homo sapiens) (UniProt P37231); assay: OT_PPARg_PPARgSRC1_0480: Odyssey Thera (OT) 8-hour Protein-Complementation Assay for Peroxisome Proliferator-activated Receptor Gamma / SRC-1 Co-activator (AID 2283387)
Method in brief: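 HEK293T transiently transfected with PPARg and SRC-1 fused to Venus YFP fragments, compounds 8 h at 37C. Fixed, Draq5-stained cells imaged; nuclear/cytoplasmic 488 nm fluorescence ratio over at least 350 cells per image; gain fitted versus DMSO.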

[4] = target: Peroxisome proliferator-activated receptor gamma (Homo sapiens) (UniProt P37231); assay: OT_PPARg_PPARgSRC1_1440: Odyssey Thera (OT) 24-hour Protein-Complementation Assay for Peroxisome Proliferator-activated Receptor Gamma/ SRC-1 Co-activator (AID 2283388)
Method in brief: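 HEK293T transiently transfected with PPARg/SRC-1 split-Venus YFP fusions 48 h before dosing, then treated 24 h at 37C. Fixed cells imaged; nuclear/cytoplasmic 488 nm fluorescence ratio, gain of signal versus DMSO.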

[5] = target: Estrogen receptor beta (Homo sapiens) (UniProt Q92731); assay: OT_ER_ERbERb_1440: Odyssey Thera (OT) 24-hour HEK293T Protein-Complementation Assay for Estrogen Receptor-beta/-beta Homodimer (AID 2283380);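 also: scored as signal increase over DMSO baseline for both agonists and antagonists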
Method in brief: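 HEK293T cells stably expressing ER beta LBD (aa 310-547) homodimer fragment-complementation reporter, dosed 24 h. Cells formaldehyde-fixed, Draq5-stained; gain in nuclear (agonist) or nuclear plus cytoplasmic (antagonist) fluorescence versus DMSO read by laser scanning cytometry.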

[6] = target: Bile acid receptor (Homo sapiens) (UniProt Q96RI1); assay: OT_FXR_FXRSRC1_0480: Odyssey Thera (OT) 8-hour HEK293T Protein-Complementation Assay for Farnesoid X receptor/SRC-1 Co-activator (AID 2283383)
Method in brief: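 PCA, HEK293T, 8 h compound exposure; FXR–SRC-1 binding reconstitutes split reporter; fluorescence intensity; positive-direction fit vs DMSO.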

[7] = target: Bile acid receptor (Homo sapiens) (UniProt Q96RI1); assay: OT_FXR_FXRSRC1_1440: Odyssey Thera (OT) 24-hour HEK293T Protein-Complementation Assay for Farnesoid X receptor/SRC-1 Co-activator (AID 2283384)
Method in brief: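 Measures ligand-driven FXR–SRC-1 co-activator recruitment in HEK293T via fragment complementation, fluorescence intensity at 24 h. DMSO served as negative control and baseline for gain-of-signal fitting.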

[8] = CEETOX_H295R_11DCORT: CeeTox H295R High-throughput Steroidogenesis Assay for 11-Deoxycortisol (11DCORT) (AID 2283432; active = hit-call score of the fitted dose curve at least 0.9, where 1 is the maximum; inactive = score below 0.9;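 as to AC50: human adrenal H295R cells prestimulated with 10 µM forskolin for 48 h; 11-deoxycortisol secreted into the medium measured by LC-MS/MS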); details: actives raise or lower the signal
Method in brief: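 H295R cells prestimulated 48 h with 10 uM forskolin, then exposed 48 h to chemical in 0.1% DMSO. 11-Deoxycortisol in medium quantified by HPLC-MS/MS after MTBE extraction; bidirectional fit versus DMSO. MTT viability read in same wells.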

[9] = CEETOX_H295R_OHPREG: CeeTox H295R High-throughput Steroidogenesis Assay for OH-Pregnenolone (OHPREG) (AID 2283434; active = hit-call score of the fitted dose curve at least 0.9, where 1 is the maximum; inactive = score below 0.9); details: actives raise or lower the signal
Method in brief: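 H295R, 10 uM forskolin pre-stim 48 h; test chemical 48 h, 0.1% DMSO final. MTBE extraction, reverse-phase C18 HPLC-ESI+ MS/MS of medium. Gain/loss vs DMSO; viability by MTT in same wells.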

[10] = CEETOX_H295R_OHPROG: CeeTox H295R High-throughput Steroidogenesis Assay for OH-Progesterone (OHPROG) (AID 2283435; active = hit-call score of the fitted dose curve at least 0.9, where 1 is the maximum; inactive = score below 0.9;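 also: human adrenal H295R cells primed 48 h with 10 µM forskolin; 17alpha-hydroxyprogesterone secreted into medium measured by HPLC-MS/MS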); details: actives raise or lower the signal
Method in brief: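 Steps: seed H295R cells and adhere overnight; stimulate with 10 uM forskolin for 48 h; replace with chemical-containing medium (0.1% DMSO) for 48 h; extract medium with MTBE; quantify 17alpha-hydroxyprogesterone by reverse-phase C18 HPLC-MS/MS against a 7-point curve.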

[11] = CEETOX_H295R_ANDR: CeeTox H295R High-throughput Steroidogenesis Assay for Androstenedione (ANDR) (AID 2283436; active = hit-call score of the fitted dose curve at least 0.9, where 1 is the maximum; inactive = score below 0.9;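 also: human H295R adrenal cells exposed for 48 h with androstenedione measured in medium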); details: actives raise or lower the signal
Method in brief: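 48 h chemical exposure, H295R cells, DMEM/F12 + ITS+ and Nu-Serum. Medium androstenedione: MTBE extraction, C18 reverse-phase HPLC, ESI+ MS/MS. Fit bidirectional vs DMSO; MTT viability in same wells.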

[12] = CEETOX_H295R_CORTIC: CeeTox H295R High-throughput Steroidogenesis Assay for Corticosterone (CORTIC) (AID 2283437; active = hit-call score of the fitted dose curve at least 0.9, where 1 is the maximum; inactive = score below 0.9;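 also: corticosterone secreted into medium quantified by mass spectrometry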;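 as to AC50: human H295R adrenal cells prestimulated with forskolin before chemical exposure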); details: actives raise or lower the signal
Method in brief: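 48 h forskolin (10 uM) prestim, then 48 h chemical exposure, final DMSO 0.1%. Readout: corticosterone in medium by LC-MS/MS after MTBE extraction. Gain/loss fit vs DMSO; MTT viability in same wells.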

[13] = CEETOX_H295R_CORTISOL: CeeTox H295R High-throughput Steroidogenesis Assay for Cortisol (AID 2283438; active = hit-call score of the fitted dose curve at least 0.9, where 1 is the maximum; inactive = score below 0.9); details: actives raise or lower the signal
Method in brief: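 Cortisol synthesis by H295R cells is measured 48 h after chemical dosing, following a 48 h stimulation with 10 uM forskolin. Hormone is extracted and quantified by HPLC-MS/MS, and activity is fitted bidirectionally against the DMSO control.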

[14] = CEETOX_H295R_DOC: CeeTox H295R High-throughput Steroidogenesis Assay for DOC (AID 2283439; active = hit-call score of the fitted dose curve at least 0.9, where 1 is the maximum; inactive = score below 0.9); details: actives raise or lower the signal
Method in brief: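 Steps: seed H295R, adhere overnight; 10 uM forskolin 48 h; replace with chemical medium (0.1% DMSO) 48 h; collect medium, MTBE extraction, HPLC-MS/MS for DOC. Viability then checked by MTT; cytotoxic chemicals diluted until viability ≥70%.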

[15] = CEETOX_H295R_ESTRADIOL: CeeTox H295R High-throughput Steroidogenesis Assay for Estradiol (AID 2283440; active = hit-call score of the fitted dose curve at least 0.9, where 1 is the maximum; inactive = score below 0.9;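 also: estradiol secreted into medium quantified by LC-MS/MS after dansyl derivatisation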); details: actives raise or lower the signal
Method in brief: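 H295R cells pre-stimulated 48 h with 10 uM forskolin, then exposed 48 h to chemical in 0.1% DMSO. Medium estradiol quantified by MTBE extraction, dansyl derivatisation and HPLC-MS/MS; bidirectional fit versus DMSO; MTT viability required >/=70%.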

[16] = CEETOX_H295R_ESTRONE: CeeTox H295R High-throughput Steroidogenesis Assay for Estrone (AID 2283441; active = hit-call score of the fitted dose curve at least 0.9, where 1 is the maximum; inactive = score below 0.9); details: actives raise or lower the signal
Method in brief: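 Estrone secreted into medium quantified by LC-MS/MS after dansyl chloride derivatization, following 48 h chemical exposure (0.1% DMSO final) of forskolin-prestimulated (10 uM, 48 h) H295R cells; gain or loss fitted against DMSO; MTT viability in same wells.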

Measured: AC50

Chain of Peroxisome proliferator-activated receptor gamma (Homo sapiens) (P37231 whole entry, looked up, the tested form may be a part): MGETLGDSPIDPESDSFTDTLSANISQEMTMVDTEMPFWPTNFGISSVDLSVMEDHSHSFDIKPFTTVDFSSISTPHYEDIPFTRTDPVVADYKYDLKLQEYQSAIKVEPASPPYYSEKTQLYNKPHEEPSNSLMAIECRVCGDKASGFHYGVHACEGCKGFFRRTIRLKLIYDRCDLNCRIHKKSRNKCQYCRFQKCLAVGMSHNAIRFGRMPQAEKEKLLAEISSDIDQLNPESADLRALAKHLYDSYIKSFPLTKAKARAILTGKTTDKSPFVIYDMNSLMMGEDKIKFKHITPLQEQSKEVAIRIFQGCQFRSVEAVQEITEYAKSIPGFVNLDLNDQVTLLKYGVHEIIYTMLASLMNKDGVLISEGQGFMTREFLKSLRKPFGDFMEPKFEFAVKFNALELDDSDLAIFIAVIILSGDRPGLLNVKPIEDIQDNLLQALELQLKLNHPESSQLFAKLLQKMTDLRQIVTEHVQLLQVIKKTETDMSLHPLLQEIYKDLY
Chain of Estrogen receptor (Homo sapiens) (P03372 whole entry, looked up): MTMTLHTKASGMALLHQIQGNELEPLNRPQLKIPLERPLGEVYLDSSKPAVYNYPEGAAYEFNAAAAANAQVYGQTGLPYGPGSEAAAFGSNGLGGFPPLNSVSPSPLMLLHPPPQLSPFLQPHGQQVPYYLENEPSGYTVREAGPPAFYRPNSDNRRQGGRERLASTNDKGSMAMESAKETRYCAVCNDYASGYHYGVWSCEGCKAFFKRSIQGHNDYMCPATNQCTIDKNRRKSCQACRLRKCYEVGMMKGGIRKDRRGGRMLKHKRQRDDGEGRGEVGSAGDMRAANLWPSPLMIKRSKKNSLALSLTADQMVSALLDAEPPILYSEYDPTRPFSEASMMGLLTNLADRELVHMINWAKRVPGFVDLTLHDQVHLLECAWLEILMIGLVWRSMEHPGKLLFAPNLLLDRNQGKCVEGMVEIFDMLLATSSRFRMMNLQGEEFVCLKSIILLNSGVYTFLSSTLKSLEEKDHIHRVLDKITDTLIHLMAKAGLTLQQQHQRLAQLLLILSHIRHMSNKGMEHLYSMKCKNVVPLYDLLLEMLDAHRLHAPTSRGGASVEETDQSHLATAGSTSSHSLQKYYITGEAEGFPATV
Chain of Bile acid receptor (Homo sapiens) (Q96RI1 whole entry, looked up, the tested form may be a part): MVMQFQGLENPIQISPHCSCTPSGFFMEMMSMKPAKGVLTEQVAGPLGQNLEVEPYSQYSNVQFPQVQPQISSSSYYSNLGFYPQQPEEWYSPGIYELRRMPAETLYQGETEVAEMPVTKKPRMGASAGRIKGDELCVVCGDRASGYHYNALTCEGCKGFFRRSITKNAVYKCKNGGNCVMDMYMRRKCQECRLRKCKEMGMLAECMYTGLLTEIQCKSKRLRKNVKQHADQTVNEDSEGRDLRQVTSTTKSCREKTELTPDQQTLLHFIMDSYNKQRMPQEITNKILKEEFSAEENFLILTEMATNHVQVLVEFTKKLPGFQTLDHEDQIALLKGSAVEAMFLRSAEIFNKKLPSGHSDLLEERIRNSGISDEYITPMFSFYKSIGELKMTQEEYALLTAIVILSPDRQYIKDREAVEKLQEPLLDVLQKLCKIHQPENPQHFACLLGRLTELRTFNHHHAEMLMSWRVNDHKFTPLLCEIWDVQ
Chain of Estrogen receptor beta (Homo sapiens) (Q92731 whole entry, looked up, the tested form may be a part): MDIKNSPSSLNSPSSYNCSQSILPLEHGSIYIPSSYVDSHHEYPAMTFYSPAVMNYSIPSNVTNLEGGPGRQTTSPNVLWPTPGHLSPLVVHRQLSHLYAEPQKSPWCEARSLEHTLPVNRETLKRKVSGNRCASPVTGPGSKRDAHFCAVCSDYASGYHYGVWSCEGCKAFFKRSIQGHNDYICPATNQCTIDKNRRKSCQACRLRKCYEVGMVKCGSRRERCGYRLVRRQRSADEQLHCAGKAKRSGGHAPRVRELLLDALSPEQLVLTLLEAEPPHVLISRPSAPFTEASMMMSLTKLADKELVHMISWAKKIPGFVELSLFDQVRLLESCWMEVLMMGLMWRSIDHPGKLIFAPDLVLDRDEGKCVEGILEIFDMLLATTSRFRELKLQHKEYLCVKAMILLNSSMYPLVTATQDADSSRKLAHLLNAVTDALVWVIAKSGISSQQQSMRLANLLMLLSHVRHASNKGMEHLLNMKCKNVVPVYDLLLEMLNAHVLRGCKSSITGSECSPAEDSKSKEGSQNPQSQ

Cc1ccc(C(C)(C)C)cc1
inactive: [1] | [2] | [3] | [4]

CC(C)(C)c1ccc(N)cc1
inactive: [5] | [1] | [2] | [3] | [4]

CCCCOCCOC(=O)COc1nc(Cl)c(Cl)cc1Cl
inactive: [1] | [2] | [6] | [7] | [3] | [4]

C1=Cc2ccccc2C1
inactive: [1] | [2] | [3] | [4]

COCc1c(C(C)C)nc(C(C)C)c(/C=C/[C@@H](O)C[C@@H](O)CC(=O)O)c1-c1ccc(F)cc1
inactive: [13] | [15] | [16]
active: [8] 0.0173 µM | [9] 0.00141 µM | [10] 0.0173 µM | [11] 22.4 nM | [12] 13.9 nM | [14] 0.0107 µM

C=C[Si](C)(C)O[Si](C)(C)C=C
inactive: [1] | [2] | [3] | [4]

CCCCCc1ccc(Cl)cc1
inactive: [1] | [2] | [6] | [7] | [3] | [4]

Cc1cc(C)c(C)cc1C
inactive: [1] | [2] | [6] | [3] | [4]

CCCCCCCCCCOS(=O)(=O)O
inactive: [1] | [2] | [3] | [4]

C1=CCCC1
inactive: [8] | [11] | [12] | [13] | [14]

CCOC(=O)Cc1cccc2ccccc12
active: [8] 34.3 µM | [9] 61.3 µM | [10] 40.1 µM | [14] 30.8 µM
inactive: [5] | [1] | [2] | [3] | [4] | [12] | [13] | [15] | [16]
